This test in a line: Primary qHTS for small molecule stabilizers of the endoplasmic reticulum resident proteome: Secreted ER Calcium Modulated Protein (SERCaMP) assay (AID 1508630). The method in brief:
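GLuc-SERCaMP-expressing SH-SY5Y cells, pretreated 16 h with compound, are challenged with thapsigargin to empty ER calcium stores; after 4 h, coelenterazine is added directly to the medium and luminescence is imaged.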
On the technique in general: Quantitative high-throughput screening tests each substance at several concentrations.

The record followed here is PubChem BioAssay (NCATS).

Each structure is given as a SMILES string. Inconclusive results are not listed. A call without a number means that no potency is given here. The source made the active and inactive calls. The call rests on the fitted dose curve; in most records, active means well fitted inhibition curve with a large enough effect; inconclusive means small, poorly fitted or top-dose-only effect; inactive means no such curve, though single readings can be large or run the other way.

Regarding `CCC1Cc2cc(O)ccc2C2=C1c1ccc(O)cc1CC2CC` (stereo unspecified), the Potency entry was “inactive”.
